Compounds with a hit are over-represented: about 0.71% of the library has one in this group of screens.
IDE act – IDE (human) activation, cell-based. activation, % at 5.96 µM. HEK cells, FAbeta-B cleavage, fluorescence polarization; 0% vehicle, 100% cell-free pure enzyme wells. P14735. AID 493087. 340,000 compounds, 0.073% hits;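 active means activation above the mean of all tested compounds plus 3 SD, set per screening campaign, cut at about 17% in these data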
Target sequence (P14735 whole entry, looked up): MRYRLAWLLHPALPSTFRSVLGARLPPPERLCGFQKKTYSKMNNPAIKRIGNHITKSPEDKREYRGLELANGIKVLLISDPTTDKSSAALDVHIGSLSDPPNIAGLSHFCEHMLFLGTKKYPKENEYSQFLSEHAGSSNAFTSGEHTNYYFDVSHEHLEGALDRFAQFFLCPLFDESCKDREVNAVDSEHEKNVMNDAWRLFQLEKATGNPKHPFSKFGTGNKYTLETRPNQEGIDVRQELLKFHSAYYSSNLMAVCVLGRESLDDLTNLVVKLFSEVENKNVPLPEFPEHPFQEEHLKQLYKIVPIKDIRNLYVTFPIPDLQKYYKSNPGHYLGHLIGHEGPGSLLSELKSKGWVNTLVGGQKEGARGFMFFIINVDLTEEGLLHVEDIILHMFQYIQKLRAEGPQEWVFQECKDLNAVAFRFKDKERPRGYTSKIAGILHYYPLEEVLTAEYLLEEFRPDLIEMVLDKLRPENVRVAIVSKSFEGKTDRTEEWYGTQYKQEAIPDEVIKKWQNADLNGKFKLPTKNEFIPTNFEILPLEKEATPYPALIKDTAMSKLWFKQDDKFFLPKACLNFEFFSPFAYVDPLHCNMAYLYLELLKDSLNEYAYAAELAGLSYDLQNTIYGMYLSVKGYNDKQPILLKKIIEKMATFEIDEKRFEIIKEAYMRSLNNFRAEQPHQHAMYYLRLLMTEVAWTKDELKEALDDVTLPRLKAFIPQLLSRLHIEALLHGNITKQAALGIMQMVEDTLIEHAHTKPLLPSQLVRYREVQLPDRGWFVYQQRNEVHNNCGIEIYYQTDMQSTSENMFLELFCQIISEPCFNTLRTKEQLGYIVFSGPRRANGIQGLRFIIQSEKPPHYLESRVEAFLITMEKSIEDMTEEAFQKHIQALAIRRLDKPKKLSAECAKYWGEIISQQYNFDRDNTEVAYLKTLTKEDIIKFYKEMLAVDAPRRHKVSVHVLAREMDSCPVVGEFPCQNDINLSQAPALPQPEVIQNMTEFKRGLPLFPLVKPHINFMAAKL
IDE cell inh – inhibits human insulin-degrading enzyme in HEK cells; P14735; FAbetaB cleavage, fluorescence polarization; inhibition, % at 5.59 µM; 320,000 compounds, 0.41% hits;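 active means percent inhibition above the average of all tested compounds plus 3 SD, set per screening campaign, cut at about 16% in these data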;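 further: IDE supplied by intact live HEK cells; FP after avidin binding of uncleaved biotin substrate so inhibition keeps polarization high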
cardiac RTF act – cardiac RTF calcium sensitization | activation, % at 7.2 µM | IANBD-labeled TnC RTF fluorescence at EC20 calcium; 0% EC20 calcium, 100% full calcium | AID 493008 | 340,000 compounds, 0.24% hits | P19429+P45379;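 active means activation above the mean over all tested compounds plus 3 SD, cut at about 30% in these data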;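 further: rise in fluorescence read as greater calcium sensitivity of cardiac thin filaments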
Cardiac RTF inh – cardiac RTF calcium desensitization; IANBD-labeled cardiac RTF, Ca2+ fluorescence; inhibition, % at 7.15 µM; 340,000 compounds, 0.12% hits; AID 493244;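 active means inhibition above the mean inhibition of all tested compounds plus 3 SD, cut at about 17% in these data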;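 further: assay run at fixed EC70 calcium of 1.6 mM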
IDE cell inh cf – confirmation of human insulin-degrading enzyme inhibitors in cells. 1,200 compounds, 51% hits. AID 435028. inhibition, % at 5.59 µM. HEK cells, FAbetaB cleavage, fluorescence polarization. shares compounds with IDE cell inh;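 active means mean inhibition across triplicate wells above the cutoff set by the earlier primary insulin-degrading enzyme screen, cut at about 16% in these data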
HEK293 tox – kills HEK cells in IDE inhibitor counter-screen; shares compounds with IDE cell inh; HEK293 cytotoxicity, ATP luminescence; inhibition, % at 5.59 µM; 1,200 compounds, 28% hits; in the data active means inhibition above about 22%
Hits are given with their value; - = inactive; . = no result shown; + = active, no number.

SMILES	IDE act	IDE cell inh	cardiac RTF act	Cardiac RTF inh	IDE cell inh cf	HEK293 tox
CC(C)C(=O)N(c1ccc2oc(=O)sc2c1)S(=O)(=O)c1ccccc1	-	25	-	-	-	-
O=C(CSc1nc2ccccc2n1CCc1ccccc1)N1CCOCC1	-	-	-	-	.	.
C/C(=N/NC(=O)c1ccncc1)c1cc2ccc(O)cc2oc1=O	-	21	+	-	26	-
O=C(NNC(=O)c1ccc(Cl)cc1Cl)c1csc(-c2cccnc2)n1	-	21	-	-	-	-
COc1ccc(C(=O)/C=C/c2ccc(N(C)C)cc2)c(OC)c1	-	82	81	-	26	47
CC1C/C(=C/c2ccncc2)C(=O)/C(=C/c2ccncc2)C1 (configuration not stated)	-	-	-	-	.	.
O=c1cc(COc2ccc(Cl)c(Cl)c2)nc2sccn12	-	-	-	-	.	.
CCOC(=O)c1cnn(C)c1NC(=O)c1ccc(Cl)cc1Cl	-	-	-	-	.	.
Cc1ccc(C(=O)NC(=O)CSc2nncn2C)cc1	-	-	-	-	.	.
O=C(CCN1C(=O)/C(=C\c2ccc(F)cc2)SC1=S)Nc1ccc(O)cc1	-	-	-	-	.	.
Cc1onc(-c2ccccc2)c1C(=O)OCC(=O)Nc1ccc2c(c1)OCO2	-	-	-	-	.	.
Cc1ccc(C2=NN=C(NC(=O)CSc3nncn3C)SC2)cc1	-	23.7	-	-	-	-
CC1(C)CC(=O)C2=C(C1)N(c1ccccc1)C(=O)C2(O)C(F)(F)F (configuration not stated)	-	16	-	-	-	-
COc1ccccc1C(=O)NC(=O)COC(=O)CCOc1ccc(C)cc1	-	-	-	-	.	.
CCOC(=O)C1CCCN(C2=NC(=O)/C(=C/c3ccc(O)c(OC)c3)S2)C1 (configuration not stated)	-	25.0	-	-	75.4	-
COc1ccc(F)cc1S(=O)(=O)NCC(=O)NCc1cc(=O)n(C)c(=O)n1C	-	-	-	-	.	.
CSC1=NSC2=NC(=O)/C(=C\c3coc4ccccc4c3=O)C(=N)N12	-	43	193	-	46	-
O=C(CCNC(=O)c1ccco1)Nc1ccc(OC(F)(F)F)cc1	-	-	-	-	.	.
CCCn1nc(-c2ccccc2)c2nc3ccccc3nc21	.	-	.	.	.	.
O=C(CN1C(=O)S/C(=C\c2cc(Cl)c(O)c(Cl)c2)C1=O)Nc1ccccc1	-	20.8	-	-	22.5	-
Cc1cccc(C(=O)NCC(=O)OC(C)C(=O)Nc2ccc(Cl)cn2)c1 (configuration not stated)	-	16	-	-	-	-
CCOc1ccc(N2C(=O)c3ccc(C(=O)OCC(=O)N(CC)C4CCS(=O)(=O)C4)cc3C2=O)cc1 (configuration not stated)	-	-	-	-	.	.
CC(C)CSC1=NSC2=NC(=O)/C(=C\c3coc4ccccc4c3=O)C(=N)N12	-	63	662	-	106	-
O=C(NCc1cccc(Br)c1)C1CC(c2ccccc2C(F)(F)F)=NO1 (configuration not stated)	-	-	-	-	.	.
Cc1ccc(/C=C2\Sc3ccccc3C2=O)s1	-	-	-	-	.	.
SMILES	IDE act	IDE cell inh	cardiac RTF act	Cardiac RTF inh	IDE cell inh cf	HEK293 tox
CCCN1CCc2c(sc(NC(=O)c3ccc(S(=O)(=O)N(C)c4ccccc4)cc3)c2C(N)=O)C1	-	16.2	-	-	-	26.1
COc1ccc(NC(=O)c2sc3nc(-c4cccnc4)ccc3c2N)cc1	-	-	-	-	.	.
CN1C(=O)/C(=C\C=C2/CCCN2C)N(C)C1=S	-	-	-	-	.	.
Cn1c(=O)n(C)c2cc(/C=N/NC(=O)c3ccncc3)ccc21	.	-	.	.	.	.
CN(C)c1ccc(/C=C(/C(=O)c2ccc(Cl)cc2Cl)n2cncn2)cc1	-	141	-	-	162	28
Cc1cccc(OCC(=O)OC(C)C(=O)Nc2ccc(Cl)cn2)c1 (configuration not stated)	-	-	-	-	.	.
COc1ccc(-n2c(C)cc(/C=C3\SC(=S)N(Cc4ccco4)C3=O)c2C)cc1	-	17	31	-	18	-
CCN1C(=O)N[C@@H](CCc2ccccc2)[C@@H](C(=O)OC)[C@H]1C	-	-	-	-	.	.
CCN1C(=O)/C(=C/C=C2/CCCN2C)OC1=S	-	19	32	-	26	-
CC1=NN(c2ccccc2)C(=O)/C1=C/C=C/C=C/N(C)C	-	18	-	-	-	27
Cc1cc2oc(C(=O)Nc3ccc(S(=O)(=O)Nc4nccs4)cc3)cc(=O)c2cc1Cl	-	-	-	-	.	.
Cc1ccc(NC(=O)CN2CCN(CCN=CC3=C(O)CC(c4ccccc4)CC3=O)CC2)cc1 (configuration not stated)	-	-	-	-	.	.
O=C(NC1CC1)c1cccc2c1C(=O)c1ccc(N3CCC(Cc4ccccc4)CC3)cc1S2(=O)=O	-	39.6	99.0	-	70.2	45.2
CN1CCc2c(sc(NC(=O)c3ccc(S(=O)(=O)N4CCCCCC4)cc3)c2C(N)=O)C1	-	24.6	-	-	-	-
CCOc1ncccc1C(=O)NCc1ccc(OC)c(OC)c1	-	-	-	-	.	.
CC[n+]1c(/C=C/N(C)c2ccccc2)n(-c2ccccc2)c2ccc(-c3nc4ccccc4s3)cc21	-	57	-	-	22	118
Cc1ccc(C)c(C(=O)C(C)OC(=O)CN2C(=O)NC3(CC(C)CC(C)(C)C3)C2=O)c1 (configuration not stated)	-	-	-	-	.	.
COc1cc(/C=C(\C#N)c2nc3ccccc3[nH]2)ccc1OC(=O)c1ccco1	-	114	-	-	153	-
Cn1c(SCC(=O)OC2CCCCC2)nnc1-c1ccco1	-	18.9	-	-	-	-
O=C(COC(=O)c1cccc(Cl)c1)Nc1cc(S(=O)(=O)N2CCOCC2)ccc1N1CCOCC1	-	.	-	-	.	.
COc1cc(/C=C2\SC(=S)N(N3CCOCC3)C2=O)cc(OC)c1OC	-	-	-	-	.	.
CCN(CCn1cccn1)C(=O)CCc1nnc(C2(c3ccc(Cl)cc3)CCC2)o1	-	-	-	-	.	.
CCc1nc(SCC(=O)Nc2nc3c(s2)CCCC3)c2ccccc2n1	-	31	-	-	-	-
CCOc1ccccc1NC(=O)CSc1nnc(CNC(=O)c2cc(OC)c(OC)c(OC)c2)o1	-	-	-	-	.	.
C=CCN1C(=O)/C(=C/C=C2/N(CC)c3ccc(S(=O)(=O)N(C)C)cc3N2CC)SC1=S	-	22	429	-	160	39
SMILES	IDE act	IDE cell inh	cardiac RTF act	Cardiac RTF inh	IDE cell inh cf	HEK293 tox
O=C(Nc1ccc(-c2cn3ccsc3n2)cc1)c1ccc(F)c(S(=O)(=O)N2CCOCC2)c1	-	21	-	-	-	58
O=C(Nc1ccc(N2CCOCC2)c(Cl)c1)c1ccc(F)cc1	-	-	-	-	.	.
Cc1ccc(C)c(N/C=C(\C#N)c2nc3ccccc3o2)c1	-	-	-	-	.	.
CN(c1ccccc1)c1ccc(/C=C/[N+](=O)[O-])cc1	-	32	-	-	26	117
O=C(O)c1ccc2c(=O)n3c(nc2c1)/C(=C/c1cccc(Cl)c1Cl)CCCC3	-	18	-	-	-	-
Cn1c(N)c(C(=O)CSc2nc(N)cc(N)n2)c(=O)n(C)c1=O	-	21	-	-	-	-
